TSHR agonist: qHTS Assay for Agonists of the Thyroid Stimulating Hormone Receptor | Thyrotropin receptor (Homo sapiens), P16473 | HEK293-CNG-TSHR cells (CNG channel as cAMP sensor), membrane potential dye, cAMP | Potency, µM (top dose mostly 57.1 µM), for inactives: top-dose activation, usual class: activators | 0.48% of 73,000 active | AID 926, 2007; active = well fitted activation curve with a large enough effect in the main read-out, with a control signal flat, not every such curve was filed as active; inconclusive = small, poorly fitted or top-dose-only effect, or a change in a side signal; inactive = no such curve, though single readings can be large or run the other way; % of control where 0% means no effect;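 also: the control signal comes from parental cells without the receptor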
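HEK 293 cells stably expressing TSHR and a cAMP-gated CNG channel; parental CNG-only cells as counterscreen. Cells preloaded 60 min with membrane potential dye plus 100 uM RO 20-1724, then compound 30 min; fluorescence read at 590 nm.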
PK Bst: Pyruvate Kinase | purified pyruvate kinase, luminescence ATP production; ribose 5-phosphate activator present at AC10 | Potency, µM | 1.2% of 51,000 active | AID 361, 2006; in the data active = potency below about 11 µM; inconclusive = mostly about 12 µM to 25 µM;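 the screen sought inhibitors and activators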;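 also: scaled between full activation by ribose 5 phosphate and full inhibition by luteolin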
Casp7 inh: qHTS Assay for Allosteric/Competitive Inhibitors of Caspase-7; P55210; recombinant caspase-7, Ac-DEVD-AFC fluorescence rate; Potency, µM (series often up to 57.5 µM), inactives show top-dose activity change, negative = inhibition, actives largely listed as inhibitors; 0.02% of 75,000 active; active = well fitted inhibition curve with a large enough effect in the main read-out, with a control signal flat, not every such curve was filed as active; inconclusive = small, poorly fitted or top-dose-only effect, or a change in a side signal; also: % of control where 0% means no effect
GBA activity: Glucocerebrosidase; purified enzyme, resorufin glucoside fluorescence (screen aimed at inhibitors), 20 min; Potency, µM; 1.1% of 48,000 active; AID 360, 2006; in the data active = potency below about 15 µM; inconclusive = mostly about 16 µM to 33 µM;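 also: the screen sought inhibitors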
Target sequence (P04062 whole entry, looked up): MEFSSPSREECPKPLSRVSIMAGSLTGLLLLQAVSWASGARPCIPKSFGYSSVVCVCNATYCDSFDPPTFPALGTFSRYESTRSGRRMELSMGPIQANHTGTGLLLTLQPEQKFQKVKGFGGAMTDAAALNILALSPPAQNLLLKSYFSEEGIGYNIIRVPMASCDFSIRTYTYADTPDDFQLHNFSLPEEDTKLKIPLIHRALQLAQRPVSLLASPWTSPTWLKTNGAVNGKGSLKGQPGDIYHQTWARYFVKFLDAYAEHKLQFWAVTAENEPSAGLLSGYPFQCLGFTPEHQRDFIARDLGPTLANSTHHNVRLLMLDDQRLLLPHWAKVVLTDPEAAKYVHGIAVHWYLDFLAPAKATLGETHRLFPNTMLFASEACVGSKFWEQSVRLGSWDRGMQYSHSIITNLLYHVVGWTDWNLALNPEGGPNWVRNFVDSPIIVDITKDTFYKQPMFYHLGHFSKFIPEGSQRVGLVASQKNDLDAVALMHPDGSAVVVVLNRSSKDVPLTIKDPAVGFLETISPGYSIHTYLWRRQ
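Compounds titrated against 0.2 nM normal enzyme, 30 uM resorufin beta-D-glucopyranoside substrate, citrate/phosphate buffer with taurocholate and tween-20, pH 5.9. Reaction ran 20 min at room temperature; fluorescence (Ex 548/Em 600) gave AC50.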
HEK293 cAMP ctrl: qHTS Assay for Agonists of the Thyroid Stimulating Hormone Receptor: Activators of Intracellular cAMP Concentrations in Parental HEK 293 | parental HEK293 CNG cAMP sensor, membrane potential fluorescence | Potency, µM (titrated, usually from 57.1 µM), without a hit: at the highest dose activation, actives largely listed as activators | 2.5% of 73,000 active | AID 938, 2007; also: % of control where 0% means no effect; nearly all actives have a fitted effect of over 55% in size
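Parental HEK 293 cells stably expressing a cAMP-gated CNG channel were loaded with membrane potential dye containing 100 uM RO 20-1724 for 60 min. Compound added for 30 min; depolarization read as fluorescence intensity at 590 nm.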
Casp1 inh: qHTS Assay for Allosteric/Competitive Inhibitors of Caspase-1. Caspase-1 enzyme, Ac-WEHD-AFC fluorogenic rate. 0.03% of 75,000 active. Potency, µM (highest dose often 57.5 µM), without a hit: at the highest dose activity change, negative = inhibition, actives largely listed as inhibitors;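 also: plate controls were vehicle for no effect and no substrate for full effect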
Target sequence (P29466 120-297 limits assumed): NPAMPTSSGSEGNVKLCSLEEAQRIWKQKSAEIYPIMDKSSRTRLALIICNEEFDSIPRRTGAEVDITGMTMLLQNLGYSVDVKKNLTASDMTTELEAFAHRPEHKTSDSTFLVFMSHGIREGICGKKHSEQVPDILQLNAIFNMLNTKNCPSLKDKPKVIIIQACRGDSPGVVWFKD
Target sequence (P29466 317-404 limits assumed): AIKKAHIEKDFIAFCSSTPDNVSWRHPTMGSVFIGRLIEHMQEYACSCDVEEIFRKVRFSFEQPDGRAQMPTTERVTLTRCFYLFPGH
* hit, by the source's call; i = inactive; ? = inconclusive; · = no result shown; [ ] = another dose, or the depositor's remark. A selection: hits, their analogues and other compounds. The true share with any hit is near 4%. Unless noted, calls follow the shape of the dose curve; as a rule, active = well fitted curve in the direction sought with a large enough effect; inconclusive = small, poorly fitted or top-dose-only effect, or another doubt; inactive = no such curve, though single readings can be large; an effect the other way counts as inactive or inconclusive. Potency is read from the fitted curve at half-maximal effect.

SMILES | TSHR agonist | PK Bst | Casp7 inh | GBA activity | HEK293 cAMP ctrl | Casp1 inh
COc1ccc(-c2cn3c(C)c(C(=O)Nc4cccc(NC(C)=O)c4)sc3n2)cc1 | 13.0% | >11.4 | -0.6% | ? | 13.9% | -4.6%
CCOc1ccc(NC(=O)c2ccco2)cc1 | -1.8% | i | 0.6% | >76.9 | -1.2% | 0.6%
COc1cc(NC(=O)c2ccc(NS(=O)(=O)c3c(C)noc3C)cc2)cc(OC)c1 | -6.6% | >57 | 2.9% | 11.2* | -10.4% | 2.5%
CCC/C=C(\CCC)C(NC(=O)c1ccco1)c1ccc(C(=O)OC)cc1 (stereo unspecified) | ? | · | -3.8% | · | 25.1µM* | -2.5%
CC(=O)c1c(C(C)=O)c(C)n(Cc2ccc3c(c2)OCO3)c1C | ? | >57 | 0.1% | >76.9 | 12.6µM* | -2.0%
O=c1cnc2cncnc2n1Cc1ccc(F)cc1 | ? | · | -5.8% | · | ? | -4.3%
C[C@@H]1C=C[C@](Cc2ccccc2)(C(=O)NCCCNc2ncc(C(F)(F)F)cc2Cl)N1C(=O)c1ccccc1 | ? | · | -5.2% | · | 25.1µM* | 0.3%
COc1cccc([C@@H]2Oc3ccc(OC)cc3/C(=N/O[C@@H](C)c3cn([C@H]4COC[C@H]4O)nn3)[C@@H]2O)c1 | 13.0%[11.4 µM] | · | -0.5%[11.5 µM] | · | 2.5%[11.4 µM] | -2.7%[11.5 µM]
N[C@@H](Cc1nn[nH]n1)C(=O)O | -4.7%[11.4 µM] | · | -0.5%[11.5 µM] | · | 1.1%[11.4 µM] | -2.8%[11.5 µM]
O=C(CSc1nnc(COc2ccc(Cl)cc2)n1Cc1ccco1)c1ccccc1F | ? | >57 | -7.6% | >76.9 | 25.1µM* | -2.1%
Cn1c(=O)c(-c2ccccc2)nc2cncnc21 | ? | · | -10.6% | · | 3.98µM* | -6.3%
COC(=O)c1ccccc1NC(=O)C1CC(=O)N(c2ccc(F)cc2)C1 (stereo unspecified) | ? | >57 | -0.6% | >76.9 | 25.1µM* | -1.5%
CCOc1ccc(-c2nnc(N)o2)cc1 | -0.8% | · | 1.0% | >76.9 | -2.6% | 2.0%
C[N+](C)(N)Cc1nc(-c2ccc(Cl)cc2)no1 | 3.0%[11.4 µM] | · | 0.3%[11.5 µM] | · | 6.7%[11.4 µM] | 0.8%[11.5 µM]
O=C(O)c1ccccc1C(=O)Nc1cc2c(cc1Br)-c1ccccc1C2=O | -8.9%[11.4 µM] | · | -3.6%[11.5 µM] | · | -18.8%[11.4 µM] | 0.7%[11.5 µM]
C=CCn1c(=O)c(C(=O)NCCNCC)c(O)c2ccccc21 | ? | >57 | 1.8% | >76.9 | 12.6µM* | 1.1%
CCOC(=O)c1nn(-c2ccc3c(c2)CCN3C(C)=O)cc1O | 4.6% | 9.85* | -2.4% | >76.9 | -12.6% | -1.6%
COc1ccc(-n2c(C)cc(C(=O)CSc3nnc(-c4ccoc4C)n3C)c2C)cc1 | ? | >57 | -6.8% | >76.9 | 31.6µM* | -1.6%
CCCC[C@]1(C2CCCC2)Cc2cc(OCC(=O)O)c(Cl)c(Cl)c2C1=O | -10.5% | · | -0.3% | · | -6.6% | -3.1%
CN(Cc1cccs1)c1ncnc2sccc12 | ? | >57 | -0.2% | >76.9 | 15.8µM* | -3.2%
CC(C)(C)n1nnnc1C(c1cccs1)N1CCCC2(CCCCC2)C1 (stereo unspecified) | ? | >57 | -0.2% | >76.9 | ? | 1.3%
CC1CCN(C(=O)CSc2nnc(-c3cc4ccccc4cc3O)n2Cc2ccco2)CC1 | 25.1µM* | · | -1.8% | ? | 23.3% | -2.9%
CCOC(=O)N1CC=C2C(C#N)=C(N)C(C#N)(C#N)[C@H](c3ccc(OC(C)C)c(OCC)c3)[C@H]2C1 | 3.1% | >57 | -7.2% | >76.9 | 12.7% | -9.7%
Cc1ccc(C)c(N2CCN(S(=O)(=O)c3ccc4c(c3)OCCO4)CC2)c1 | 25.1µM* | >57 | -2.2% | ? | 28.8% | -2.3%
CC[C@H]1C(=O)OC[C@@H]1Cc1cncn1C | 19.3% | · | · | · | -0.8% | ·
SMILES | TSHR agonist | PK Bst | Casp7 inh | GBA activity | HEK293 cAMP ctrl | Casp1 inh
CC1=C(C(=O)OCC2CCCO2)C(c2ccncc2)C2=C(CC(C)(C)CC2=O)N1 (stereo unspecified) | ? | >57 | ? | >76.9 | 3.98µM* | ·
c1cncc(CNc2ncncc2-c2ccc3c(c2)OCO3)c1 | ? | · | 0.4% | · | ? | -0.2%
Cc1ccc(S(=O)(=O)Nc2cc(C(=O)NCCN3CCCC3)ccc2N2CCCCC2)cc1 | 11.9% | ? | -0.5% | 10.3* | 10.1% | -1.3%
ON=C1CCCCC1 | ? | · | -3.3% | · | -28.8% | ?
Cc1cc2nc(-c3cccnc3SCC(=O)NCc3ccco3)[nH]c2cc1C | 4.3% | 3.87* | -25.1% | >76.9 | 17.9% | ?
Cc1ccc(-n2ncc3c(NCCCOC(C)C)ncnc32)c(C)c1 | · | >11.4 | · | · | · | ·
O=C(NC1CC1)c1cccc(Nc2ccc(-c3ccc4c(c3)OCCO4)nn2)c1 | 8.1% | 1.46* | 1.1% | >76.9 | 15.9% | -3.3%
COC(=O)c1nnn(-c2nonc2N)c1CSc1ccccn1 | ? | · | -4.6% | >76.9 | 31.6µM* | -0.4%
COc1cc(OC)c(OC)cc1CN(C)CCc1ccccn1 | 11.7% | >57 | -0.2% | 15.1* | 2.7% | -0.8%
Clc1ccc(OCc2nnc(SCc3nc4ccccc4[nH]3)n2Cc2ccco2)cc1 | 22.0% | >57 | -16.1% | >76.9 | 27.9% | -10.8%
C=C1CC[C@@H]2[C@](C)(CC[C@@H](O)[C@]2(C)CO)[C@@H]1C/C=C1/C(=O)OC[C@H]1O | 4.9% | · | · | · | 0.6% | ·
c1ccc(Cn2nnc3c(N4CCCC4)ncnc32)cc1 | ? | >57 | -0.5% | >76.9 | ? | -2.7%
COCCn1cnc2c(c1=O)c1nc3ccccc3nc1n2/N=C/c1cccc(OC)c1OC | -9.9% | 3.6* | -1.7% | i | -15.3% | -2.2%
COc1ccc(OC)c(C2CC(=O)N3CN(c4ccccc4)CSC3=C2C#N)c1 (stereo unspecified) | -13.0% | · | -3.5% | · | 8.9% | -2.4%
CN1/C(=C\C(=O)C(F)F)C(C)(C)c2ccccc21 | ? | · | -28.3% | · | 31.6µM* | ·
COc1ccc(NC(=O)CSc2nnc(-c3ccccc3Cl)n2Cc2ccco2)c(OC)c1 | ? | >57 | -9.0% | >76.9 | 20µM* | -0.6%
CN(c1ccc(C(=O)O)cc1)S(=O)(=O)c1ccccc1 | -2.1% | · | 1.1% | · | 7.2% | -0.3%
CCCCOc1ccc(C(=O)Nc2ccncc2)cc1 | 29.3% | · | 0.4% | 6.2* | 27.5% | 0.3%
O=c1c(O)cc(C2Oc3cc(O)cc(O)c3CC2O)cc2c(C3Oc4cc(O)cc(O)c4CC3O)cc(O)c(O)c12 (stereo unspecified) | · | · | -26.6% | · | · | ?
COc1ccc(C)cc1NC(=O)CSc1nnc(-c2ccccn2)n1Cc1ccco1 | ? | >57 | -1.0% | >76.9 | 10µM* | -0.8%
COc1cc(C(=O)O[C@@H]2CC(C)=CC[C@@]3(C)CC[C@](O)(C(C)C)[C@H]23)ccc1O | 9.2% | · | · | · | 22.9% | ·
CC(C)(C)n1nnnc1C(c1cccs1)N1CCCc2ccccc21 (stereo unspecified) | ? | >57 | -1.2% | · | 15.8µM* | -2.5%
COc1ccc(-c2cc(C(=O)N3CCCc4ccccc43)no2)cc1OC | ? | >57 | -0.8% | >76.9 | 25.1µM* | -0.9%
CCC[C@@H]1C[C@@]1(CCC)C(NC(=O)c1ccccc1)c1cccc(Cl)c1 (stereo partly specified) | 19.0% | · | -0.3% | · | 22.4% | -2.2%
CN=C(N)/N=C(\N)Nc1cc2ccccc2c2ccccc12 | 1.4%[11.4 µM] | · | -0.9%[11.5 µM] | · | 8.4%[11.4 µM] | -1.5%[11.5 µM]

Source: PubChem BioAssay
